In PubChem BioAssay (EPA / NIEHS):
Several values for one entry are separate records, joined by “and”; a condition that tells them apart may be missing. Identical values can stand only once. Some compounds were tested as several samples or in several runs, with calls that do not always agree. Activity calls are given as the source filed them. The calls were made as follows: active = hit-call score of the fitted dose curve at least 0.9, where 1 is the maximum; inactive = score below 0.9.

Columns and labels:
[1] = ATG_GLI_CIS: Attagene CIS-FACTORIAL HepG2 Assay for human Zinc Finger Protein GLI1 (AID 2282945); conditions: HepG2, Attagene cis-factorial reporter mRNA, GLI element; actives raise or lower the signal
Summary of the method: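 HepG2 cells transiently transfected with cis-promoter multiplexed reporter units report endogenous transcription factor activity. After 24 h chemical exposure, reporter mRNA was quantified by RT-PCR, 6-FAM labelling, HpaI digestion and capillary electrophoresis, with bidirectional fitting against DMSO.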

[2] = target: Bile acid receptor (Homo sapiens) (UniProt Q96RI1); experiment: ATG_IR1_CIS: Attagene CIS-FACTORIAL HepG2 Assay for human Nuclear Receptor Subfamily 1 Group H Member 4 (NR1H4), IR1 submotif (AID 2282946); conditions: IR1 reporter transcription, actives raise or lower the signal
Sequence of Bile acid receptor (Homo sapiens) (Q96RI1 whole entry, looked up): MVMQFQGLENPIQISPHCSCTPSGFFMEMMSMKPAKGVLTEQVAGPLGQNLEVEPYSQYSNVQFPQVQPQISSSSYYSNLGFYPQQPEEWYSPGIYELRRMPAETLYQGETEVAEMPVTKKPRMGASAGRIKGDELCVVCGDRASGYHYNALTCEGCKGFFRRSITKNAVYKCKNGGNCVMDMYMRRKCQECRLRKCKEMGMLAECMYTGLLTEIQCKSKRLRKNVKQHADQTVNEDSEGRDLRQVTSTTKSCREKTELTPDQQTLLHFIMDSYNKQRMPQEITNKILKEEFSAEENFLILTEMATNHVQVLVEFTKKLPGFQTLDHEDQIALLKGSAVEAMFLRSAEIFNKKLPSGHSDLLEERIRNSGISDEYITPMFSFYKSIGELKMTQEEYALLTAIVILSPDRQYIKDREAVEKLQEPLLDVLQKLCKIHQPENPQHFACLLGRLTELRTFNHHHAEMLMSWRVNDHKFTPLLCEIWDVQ
Summary of the method: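 Transient MRTU transfection, HepG2; 24 h dosing; RNA → RT-PCR → 6-FAM primer extension → HpaI digest → capillary electrophoresis fluorescence. Gain/loss of signal fitted relative to DMSO.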

[3] = ATG_GRE_CIS: Attagene CIS-FACTORIAL HepG2 Assay for human Glucocorticoid Response Elements (GRE) (AID 2282947); conditions: HepG2 GRE cis-reporter, Attagene multiplex mRNA; actives raise or lower the signal
Summary of the method: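 Following 24 h chemical exposure of transiently transfected HepG2 cells, total RNA was reverse-transcribed and reporter cDNA amplified, fluorescently labelled and sized by capillary electrophoresis. Signal gain or loss was fitted relative to DMSO vehicle.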

[4] = ATG_ISRE_CIS: Attagene CIS-FACTORIAL HepG2 Assay for human Interferon Regulatory Factor 1 (IRF1) binding to an Interferon-Stimulated Response Element (ISRE) (AID 2282948); conditions: HepG2 ISRE cis-reporter (Attagene), mRNA transcription readout; actives raise or lower the signal
Summary of the method: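 Cell-based cis-reporter assay; HepG2; 24 h exposure; reporter mRNA by RT-PCR plus capillary electrophoresis fluorescence; activity in either direction scored relative to DMSO.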

[5] = ATG_M_32_CIS: Attagene CIS-FACTORIAL HepG2 Assay for M32 Transcription Factor (Internal Marker) (AID 2282949); conditions: HepG2 Attagene cis-factorial M32 reporter, mRNA; actives raise or lower the signal;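 also: background control marker of the multiplexed CIS panel rather than a real target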
Summary of the method: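 Fluorescent capillary electrophoresis peaks of HpaI-digested, FAM-labelled RT-PCR reporter products give the signal. Source: transiently transfected human liver HepG2 cells, 24 h after chemical dosing; bidirectional fitting against DMSO.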

[6] = ATG_M_06_CIS: Attagene CIS-FACTORIAL HepG2 Assay for M06 Transcription Factor (Internal Marker) (AID 2282950); conditions: HepG2 Attagene CIS-FACTORIAL M06 internal marker reporter; actives raise or lower the signal
Summary of the method: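 Steps: transfect HepG2 with multiplexed cis-element reporter constructs; dose chemical 24 h; extract RNA with DNase treatment; reverse-transcribe, PCR-amplify, 6-FAM label, HpaI digest; separate fragments by capillary electrophoresis. Activity fitted both directions versus DMSO.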

[7] = target: Hypoxia-inducible factor 1-alpha (Homo sapiens) (UniProt Q16665); experiment: ATG_HIF1a_CIS: Attagene CIS-FACTORIAL HepG2 Assay for human Hypoxia Inducible Factor 1 (HIF1A) (AID 2282951); conditions: HepG2 Attagene cis-factorial HIF1a reporter transcription; actives raise or lower the signal
Sequence of Hypoxia-inducible factor 1-alpha (Homo sapiens) (Q16665 whole entry, looked up): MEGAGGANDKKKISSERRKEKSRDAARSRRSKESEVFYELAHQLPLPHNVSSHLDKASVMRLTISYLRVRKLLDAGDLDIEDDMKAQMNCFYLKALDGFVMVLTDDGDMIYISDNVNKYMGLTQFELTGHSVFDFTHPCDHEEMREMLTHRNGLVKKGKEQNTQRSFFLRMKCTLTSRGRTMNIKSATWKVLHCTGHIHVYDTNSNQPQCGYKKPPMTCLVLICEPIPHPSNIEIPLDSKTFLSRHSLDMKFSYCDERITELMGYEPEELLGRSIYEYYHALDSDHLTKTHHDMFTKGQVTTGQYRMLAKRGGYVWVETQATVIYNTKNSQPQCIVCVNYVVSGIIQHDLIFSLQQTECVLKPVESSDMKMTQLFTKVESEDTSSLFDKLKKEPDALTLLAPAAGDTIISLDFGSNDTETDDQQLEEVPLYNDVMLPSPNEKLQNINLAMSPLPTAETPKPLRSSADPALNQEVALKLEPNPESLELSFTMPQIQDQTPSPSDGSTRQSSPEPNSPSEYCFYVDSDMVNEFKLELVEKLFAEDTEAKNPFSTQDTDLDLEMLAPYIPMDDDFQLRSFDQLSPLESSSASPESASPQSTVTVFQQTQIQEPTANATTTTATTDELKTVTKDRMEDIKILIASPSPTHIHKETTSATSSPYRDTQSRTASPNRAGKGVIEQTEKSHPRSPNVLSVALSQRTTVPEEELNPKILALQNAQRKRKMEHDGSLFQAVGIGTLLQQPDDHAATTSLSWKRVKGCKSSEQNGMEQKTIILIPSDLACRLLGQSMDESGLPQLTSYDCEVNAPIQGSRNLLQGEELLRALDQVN
Summary of the method: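 HepG2, transient cis-reporter library, 24 h dosing. RNA → RT (oligo dT) → PCR → 6-FAM primer extension → HpaI → CE. Bidirectional curve fit vs DMSO.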

[8] = target: Hepatocyte nuclear factor 6 (Homo sapiens) (UniProt Q9UBC0); experiment: ATG_HNF6_CIS: Attagene CIS-FACTORIAL HepG2 Assay for human Hepatocyte Nuclear Factor 6 (HNF6) (AID 2282952); conditions: HepG2 Attagene cis-factorial HNF6 reporter transcription; actives raise or lower the signal
Sequence of Hepatocyte nuclear factor 6 (Homo sapiens) (Q9UBC0 whole entry, looked up): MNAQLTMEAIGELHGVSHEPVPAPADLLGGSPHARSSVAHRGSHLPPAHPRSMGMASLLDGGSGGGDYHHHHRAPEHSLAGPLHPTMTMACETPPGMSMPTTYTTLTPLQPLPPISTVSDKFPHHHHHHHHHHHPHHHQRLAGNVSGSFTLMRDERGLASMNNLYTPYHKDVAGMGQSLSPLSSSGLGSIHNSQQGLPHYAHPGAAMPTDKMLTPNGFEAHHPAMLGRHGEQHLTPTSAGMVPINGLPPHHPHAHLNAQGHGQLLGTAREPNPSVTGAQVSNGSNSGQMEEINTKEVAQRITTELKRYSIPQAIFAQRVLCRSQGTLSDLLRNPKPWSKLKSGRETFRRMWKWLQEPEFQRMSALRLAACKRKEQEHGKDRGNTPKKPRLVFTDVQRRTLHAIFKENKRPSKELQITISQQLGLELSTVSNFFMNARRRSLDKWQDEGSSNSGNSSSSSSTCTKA
Summary of the method: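 Cells are HepG2 carrying transiently transfected cis-promoter reporter units. Treatment lasts 24 h, after which reporter transcripts are reverse-transcribed, amplified, FAM-labelled and sized by capillary electrophoresis. DMSO serves as baseline.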

[9] = target: Heat shock factor protein 1 (Homo sapiens) (UniProt Q00613); experiment: ATG_HSE_CIS: Attagene CIS-FACTORIAL HepG2 Assay for human Heat Shock Transcription Factor 1 (HSE) (AID 2282953); conditions: HepG2 HSE cis-reporter, Attagene RNA transcription; actives raise or lower the signal
Sequence of Heat shock factor protein 1 (Homo sapiens) (Q00613 whole entry, looked up, the tested form may be a part): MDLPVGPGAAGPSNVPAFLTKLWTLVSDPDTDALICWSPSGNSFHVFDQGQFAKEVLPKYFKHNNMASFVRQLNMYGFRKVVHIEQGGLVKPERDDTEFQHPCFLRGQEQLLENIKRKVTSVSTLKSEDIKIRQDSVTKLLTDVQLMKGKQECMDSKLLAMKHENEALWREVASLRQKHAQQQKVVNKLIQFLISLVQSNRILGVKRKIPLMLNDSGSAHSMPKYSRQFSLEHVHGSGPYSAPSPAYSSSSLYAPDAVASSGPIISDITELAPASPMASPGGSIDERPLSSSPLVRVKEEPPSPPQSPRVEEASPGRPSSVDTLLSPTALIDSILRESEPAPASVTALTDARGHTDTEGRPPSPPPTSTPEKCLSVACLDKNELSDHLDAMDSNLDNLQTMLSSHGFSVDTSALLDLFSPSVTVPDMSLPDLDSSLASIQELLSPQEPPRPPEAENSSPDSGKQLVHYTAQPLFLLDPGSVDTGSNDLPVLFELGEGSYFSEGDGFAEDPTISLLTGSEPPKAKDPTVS
Summary of the method: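 Cells were transfected with cis-element-driven reporter constructs, dosed for 24 h, then total RNA was reverse-transcribed and reporter cDNA amplified, FAM-labelled and digested with HpaI. Fragments were resolved by capillary electrophoresis; gain or loss was fitted against DMSO.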

[10] = ATG_MRE_CIS: Attagene CIS-FACTORIAL HepG2 Assay for human Metal Responsive Element (MRE) (AID 2282954); conditions: HepG2 MRE cis-reporter transcription, Attagene multiplex; actives raise or lower the signal
Summary of the method: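 Step one: transfect HepG2 with cis-regulated reporter units. Step two: dose 24 h. Step three: isolate RNA, RT-PCR, 6-FAM label, HpaI digest, capillary electrophoresis. Fit bidirectionally to DMSO.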

[11] = ATG_PBREM_CIS: Attagene CIS-FACTORIAL HepG2 Assay for human Phenobarbital-responsive Enhancer Module (PBREM) (AID 2282955); conditions: HepG2 PBREM cis-reporter, Attagene multiplexed transcription; actives raise or lower the signal
Summary of the method: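 HepG2, transient MRTU transfection, 24 h dosing; RNA → oligo(dT) RT → PCR → 6-FAM extension → HpaI → CE. Bidirectional fit vs DMSO.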

[12] = target: Paired box protein Pax-6 (Homo sapiens) (UniProt P26367); experiment: ATG_Pax6_CIS: Attagene CIS-FACTORIAL HepG2 Assay for human Paired Box 6 (PAX6) (AID 2282956); conditions: HepG2 CIS-FACTORIAL PAX6 reporter transcription, RNA readout; actives raise or lower the signal
Sequence of Paired box protein Pax-6 (Homo sapiens) (P26367 whole entry, looked up): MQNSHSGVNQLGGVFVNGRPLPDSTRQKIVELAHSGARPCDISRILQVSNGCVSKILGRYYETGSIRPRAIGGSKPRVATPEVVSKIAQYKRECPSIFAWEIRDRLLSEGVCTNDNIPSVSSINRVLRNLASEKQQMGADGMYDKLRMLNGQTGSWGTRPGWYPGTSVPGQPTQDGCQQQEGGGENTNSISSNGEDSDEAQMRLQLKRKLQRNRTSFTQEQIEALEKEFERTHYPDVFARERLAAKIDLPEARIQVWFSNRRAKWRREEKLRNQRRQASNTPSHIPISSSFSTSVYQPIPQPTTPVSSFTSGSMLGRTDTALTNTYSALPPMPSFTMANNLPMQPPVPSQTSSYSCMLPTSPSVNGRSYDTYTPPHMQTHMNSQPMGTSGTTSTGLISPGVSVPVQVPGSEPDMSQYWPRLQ
Summary of the method: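 Multiplexed cis-reporter HepG2 system; 24 h treatment; reporter mRNA read by RT-PCR/CE fluorescence; bidirectional fit vs DMSO.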

[13] = ATG_PXRE_CIS: Attagene CIS-FACTORIAL HepG2 Assay for human Pregnane X Receptor Element (PXRE) (AID 2282957); conditions: HepG2 Attagene CIS-FACTORIAL PXRE reporter, mRNA; actives raise or lower the signal
Summary of the method: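 Multiplexed cis-reporter assay in transiently transfected human HepG2 cells; 24 h chemical exposure. Reporter transcripts quantified by RT-PCR with fluorescent labeling and capillary electrophoresis.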

[14] = ATG_PPRE_CIS: Attagene CIS-FACTORIAL HepG2 Assay for human Peroxisome Proliferator-activated Response Element (PPRE) (AID 2282958); conditions: HepG2 PPRE cis-element reporter, Attagene transcription factor profiling; actives raise or lower the signal
Summary of the method: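 Transcript-level reporter induction in transfected HepG2 cells after 24 h chemical exposure, quantified by fluorescence from RT-PCR products separated by capillary electrophoresis.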

[15] = ATG_RORE_CIS: Attagene CIS-FACTORIAL HepG2 Assay for human RAR-related Orphan Receptor Element (RORE) (AID 2282959); conditions: HepG2 Attagene cis-factorial RORE reporter, mRNA; actives raise or lower the signal
Summary of the method: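 Multiplexed reporter assay measuring mRNA induction from a cis promoter element in transiently transfected HepG2 cells after 24 h treatment. Detection via RT-PCR and capillary electrophoresis fluorescence; DMSO serves as baseline.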

[16] = ATG_Sox_CIS: Attagene CIS-FACTORIAL HepG2 Assay for human SRY-box transcription factor (SOX) (AID 2282960); conditions: HepG2 Attagene cis-factorial SOX reporter, mRNA; actives raise or lower the signal
Summary of the method: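 Cells were transfected with reporter constructs under cis-regulatory promoters, then exposed to chemicals for 24 h. Reporter transcripts were quantified by fluorescence after RT-PCR and capillary electrophoresis; activity was fitted in both directions against DMSO.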

[17] = target: Transcription factor Sp1 (Homo sapiens) (UniProt P08047); experiment: ATG_Sp1_CIS: Attagene CIS-FACTORIAL HepG2 Assay for human Specificity Protein 1 (Sp1) (AID 2282961); conditions: HepG2 Sp1 cis-reporter transcription, actives raise or lower the signal
Sequence of Transcription factor Sp1 (Homo sapiens) (P08047 whole entry, looked up): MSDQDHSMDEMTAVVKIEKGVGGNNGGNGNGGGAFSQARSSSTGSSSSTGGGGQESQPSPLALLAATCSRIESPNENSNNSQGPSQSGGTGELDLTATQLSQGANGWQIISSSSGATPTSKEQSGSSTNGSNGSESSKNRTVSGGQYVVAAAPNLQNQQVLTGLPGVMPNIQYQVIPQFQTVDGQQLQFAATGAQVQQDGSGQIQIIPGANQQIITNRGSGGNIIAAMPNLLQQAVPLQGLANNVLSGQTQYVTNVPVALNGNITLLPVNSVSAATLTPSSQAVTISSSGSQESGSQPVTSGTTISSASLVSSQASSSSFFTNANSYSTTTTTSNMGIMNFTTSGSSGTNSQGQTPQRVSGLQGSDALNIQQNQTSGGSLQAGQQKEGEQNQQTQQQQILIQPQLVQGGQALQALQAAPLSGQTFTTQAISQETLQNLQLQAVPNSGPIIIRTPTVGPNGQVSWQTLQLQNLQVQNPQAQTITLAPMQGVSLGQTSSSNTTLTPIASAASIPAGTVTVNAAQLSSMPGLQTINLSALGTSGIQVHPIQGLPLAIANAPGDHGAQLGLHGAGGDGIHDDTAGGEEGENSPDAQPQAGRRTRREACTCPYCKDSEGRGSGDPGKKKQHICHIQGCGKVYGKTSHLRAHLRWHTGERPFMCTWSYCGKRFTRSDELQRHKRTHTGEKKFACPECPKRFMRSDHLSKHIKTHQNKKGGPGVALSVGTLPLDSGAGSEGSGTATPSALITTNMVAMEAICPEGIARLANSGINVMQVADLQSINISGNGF
Summary of the method: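 Measures mRNA induction of an Sp1-linked reporter in HepG2 cells 24 h post-dosing. Multiplexed reporters read by RT-PCR and capillary electrophoresis; DMSO serves as negative control and baseline.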

[18] = ATG_SREBP_CIS: Attagene CIS-FACTORIAL HepG2 Assay for human Sterol Regulatory Element Binding (SREBP) (AID 2282962); conditions: HepG2 Attagene cis-factorial SREBP reporter, mRNA; actives raise or lower the signal
Summary of the method: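 mRNA induction of transfected cis-promoter reporters in HepG2 cells, 24 h post-dose. Detection: RT-PCR with 6-FAM-labelled products, HpaI digest, capillary electrophoresis. DMSO served as negative control and baseline.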

[19] = target: Signal transducer and activator of transcription 3 (Homo sapiens) (UniProt P40763); experiment: ATG_STAT3_CIS: Attagene CIS-FACTORIAL HepG2 Assay for human Signal Transducer and Activator of Transcription 3 (STAT3) (AID 2282963); conditions: HepG2, Attagene cis-factorial STAT3 reporter transcription; actives raise or lower the signal
Sequence of Signal transducer and activator of transcription 3 (Homo sapiens) (P40763 whole entry, looked up): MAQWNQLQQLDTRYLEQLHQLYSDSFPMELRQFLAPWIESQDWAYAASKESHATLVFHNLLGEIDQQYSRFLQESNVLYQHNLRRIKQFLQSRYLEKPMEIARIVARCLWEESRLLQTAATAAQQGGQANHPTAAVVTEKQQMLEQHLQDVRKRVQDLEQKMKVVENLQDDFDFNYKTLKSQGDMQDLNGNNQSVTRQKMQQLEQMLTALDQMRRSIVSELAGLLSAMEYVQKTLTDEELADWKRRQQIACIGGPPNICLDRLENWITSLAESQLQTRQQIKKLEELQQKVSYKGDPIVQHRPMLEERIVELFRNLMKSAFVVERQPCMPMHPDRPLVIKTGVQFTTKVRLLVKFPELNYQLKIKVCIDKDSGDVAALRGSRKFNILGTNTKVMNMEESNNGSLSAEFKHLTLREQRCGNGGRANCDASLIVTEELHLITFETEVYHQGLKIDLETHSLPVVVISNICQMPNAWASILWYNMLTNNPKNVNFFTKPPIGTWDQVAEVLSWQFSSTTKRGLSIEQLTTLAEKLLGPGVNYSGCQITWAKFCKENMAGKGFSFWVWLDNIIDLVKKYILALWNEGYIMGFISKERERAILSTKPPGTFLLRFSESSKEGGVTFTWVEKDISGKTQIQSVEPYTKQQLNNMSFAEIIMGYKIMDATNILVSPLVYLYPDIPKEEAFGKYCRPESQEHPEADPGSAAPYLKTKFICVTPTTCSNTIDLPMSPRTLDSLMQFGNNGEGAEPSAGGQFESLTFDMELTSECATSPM
Summary of the method: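 Transcript-level reporter assay. HepG2 transient MRTU transfection, 24 h exposure, fluorescence detection after RT-PCR and CE; DMSO baseline.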

[20] = ATG_TA_CIS: Attagene CIS-FACTORIAL HepG2 Assay for human TA Basal Promoter (AID 2282964); conditions: HepG2 Attagene CIS-factorial TA basal promoter reporter; actives raise or lower the signal
Summary of the method: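 Steps: transfect HepG2 with MRTUs; dose 24 h; isolate RNA, DNase-treat, reverse-transcribe; PCR and FAM-label reporter cDNA; digest with HpaI 2h at 37 C; run capillary electrophoresis. Activity fitted both directions against DMSO.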

Measured: AC50

CCCCC(CC)COC(=O)c1c(Br)c(Br)c(Br)c(Br)c1C(=O)OCC(CC)CCCC (configuration not stated)
active: [13] 19.9 µM
inactive: all other assays above

C=CC(=O)OCC(F)(F)C(F)F
active: [4] 150 µM | [10] 117 µM
not listed: [11]
inactive: all other assays above

O=NN1CCCC1
inactive: all assays above

O=C(O)C(F)(F)OC(F)(F)C(F)(F)OC(F)(F)F
active: [14] 96.5 µM and 114 µM
inactive: all other assays above

N#C/C=C/c1ccccc1
not listed: [11]
inactive: all other assays above

O=C(O)C(F)(OC(F)(F)C(F)(F)C(F)(F)F)C(F)(F)F (configuration not stated)
active: [14] 74.8 µM
inactive: [1] | [2] | [3] | [4] | [5] | [6] | [7] | [8] | [9] | [10] | [11] | [12] | [13] | [14] | [16] | [17] | [18] | [19] | [20]

O=P(Oc1ccccc1)(Oc1ccccc1)Oc1ccccc1
active: [1] 53.3 µM | [2] 26.6 µM | [4] 33.4 µM | [9] 53.4 µM | [10] 33.4 µM | [12] 33.4 µM | [13] 8.63 µM | [18] 16.7 µM | [20] 42 µM
not listed: [15]
inactive: all other assays above
